About 83,000 compounds went through this panel and 20% of them were active in at least one assay; those are over-represented in the sample as a whole.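 The endpoint reported here, percent growth, reads 100 for growth as untreated, 0 for no net growth and -100 for all cells dead.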 Values without a mark were called inactive. Calls of active or inactive are those of the source. How the source made its calls: active means growth percent below 10; inactive means the rest.

This test concerns NCI-H23 lung. Put plainly: NCI-60 one-dose screen, 48 h (100 = growth as untreated, 0 = no growth, -100 = all killed). The settings on record: 10 µM unless noted.
As to `COc1cc2c(c(OC)c1OC)C(=O)CC(c1cccc(NC(=O)[C@@H](N)CC(C)C)c1)O2` (stereo partly drawn), the growth is 102%. The figure for `CN1CCN(/C(=N\c2sc(-c3ccccc3)nc2-c2ccccc2)c2ccccc2)CC1` is 104%; for `Cc1ccc(-c2nnc3ccc(N/N=C/c4ccccc4)nn23)cc1` it is 60.5%; for `COc1ccc(C(=O)/C=C/c2ccccc2Br)cc1S(N)(=O)=O` it is -21.4% (active). As for `CC1=C(C(=O)OCc2ccccc2)C(c2c(O)cc(O)cc2O)n2c(nc3ccccc32)N1` (stereo not drawn), the figure is 65.9%; as for `CCCCc1c(Nn2cnnn2)no[n+]1[O-]`, 56.2%. The figure for `CC(C)CSc1nc(NCCc2c[nH]c3ccccc23)c(C#N)c(-c2ccc(Cl)cc2)n1` is 69.2%.

With `CN1CCc2c(sc3ncnc(N/N=C/c4ccc(Cl)cc4Cl)c23)C1`, the growth is 12.2%. Regarding `N#Cc1c(-c2ccc(Br)cc2)nc2n[nH]c(-c3ccc(Br)cc3)c2c1-c1ccc(F)cc1`, the growth is 92.6%. As for `CC(=O)OC[C@@]1(C)C2CC[C@]3(C)C(CC=C4C5CC(C)(C)CC[C@]5(C(=O)Nc5ccc(F)cc5)CC[C@]43C)[C@@]2(C)C[C@@H](OC(C)=O)[C@@H]1OC(C)=O` (stereo partly drawn), the growth was 45.6%.

`NS(=O)(=O)c1ccc(N=Nc2c(O)n(CC(=O)Nc3ccccc3Cl)c3ccccc23)cc1`: the growth is 30%. As for `CCCCNC(=S)Nc1ccc(OCc2nc3ccccc3[nH]2)cc1`, the figure is 70%. As for `Cc1cc2nc3c4ccccc4n(CCCN(C)C)c3nc2cc1C`, the figure is -53.4% (active); as for `COc1cc2c(c(OC)c1OC)C(=O)CC(c1cccc(NC(=O)c3cc(NC(=O)[C@@H](N)CO)ccc3C)c1)O2` (stereo partly drawn), 112%; as for `CC(=O)OC[C@@]1(C)C2CC[C@]3(C)C(CC=C4C5CC(C)(C)CC[C@]5(C(=O)Nc5ccc(C)cc5)CC[C@]43C)[C@@]2(C)C[C@@H](OC(C)=O)[C@@H]1OC(C)=O` (stereo partly drawn), 49.3%. Consider `Cc1ccc(C(=O)CSc2nc3ccc(F)cc3c(=O)n2-c2ccc(Cl)cc2)cc1`, for which the growth was 46%. With `COc1ccc(-c2ccnc(SCc3cc4cc(Cl)ccc4[nH]c3=O)n2)cc1`, the growth is 57.8%.

Regarding `COc1cc(-c2ccc(/C=N/NC(=O)c3[nH]c4ccc(Br)cc4c3-c3ccccc3)o2)cc(OC)c1OC`, the growth was 53.9%.

Regarding `CC1=C(C(=O)OC(C)C)C(c2cccc(O)c2)NC(=S)N1` (stereo not drawn), the growth is 106%. As for `COc1cccc(COc2ccc(NC(=O)Nc3ccc(Cl)c(C(F)(F)F)c3)cc2)c1`, the figure is 21.1%; as for `COc1ccc(C(=O)Nc2n[nH]c(Nc3ccccc3)c2C#N)cc1`, 110%; as for `O=C(c1ccc(OCCN2CCOCC2)cc1)C1[C@H](c2ccc(Cl)cc2)[C@@H](c2ccccc2)NC12C(=O)Nc1ccc(Cl)cc12` (stereo partly drawn), 37.9%. The figure for `O=C(N=Nc1c(O)[nH]c2ccc([N+](=O)[O-])cc12)c1ccc2nc(-c3ccccc3)[nH]c2c1` is 64.7%; for `CCN(CC)C(=O)N/C(N)=N/c1nc2ccccc2s1` it is 34.5%; for `Nc1nnc(-c2c[nH]c3ncc(Br)cc23)c(-c2c[nH]c3ccc(F)cc23)n1` it is 33.3%. For the compound `O=C(COc1ccc(NC(=O)Nc2ccccc2)cc1)N=Nc1c(O)[nH]c2ccc([N+](=O)[O-])cc12`, the growth was 10.5%. The figure for `CC(=O)Nc1ccc(-n2cnc3cc(-c4ccc(O)cc4)ccc32)cc1C(F)(F)F` is 21.4%; for `CN(C)CCn1c2ccccc2c2nc3cc4ccccc4cc3nc21` it is 16.6%; for `COc1cc2oc(-c3cccc(C(=O)Nc4cccc([N+](=O)[O-])c4)c3)cc(=O)c2c(OC)c1OC` it is 41.1%. With `Cc1cccc(NC(=O)[C@]23CCC(C)(C)CC2C2=CCC4[C@@]5(C)C[C@@H](O)[C@H](O)[C@@](C)(CO)C5CC[C@@]4(C)[C@]2(C)CC3)c1` (stereo partly drawn), the growth was -27.7% (active).

In the case of `O=C(/C=C/c1cccc(OCc2ccccc2)c1)c1nc2ccccc2[nH]1`, the growth was 63.7%.

For `COc1ccc(N2N=C(c3ccc4c(c3)OCO4)CC2c2cccc(NC(=O)CCNS(=O)(=O)c3ccc(Cl)cc3)c2)cc1` (stereo not drawn), the growth is 32.6%. The figure for `CN(C)c1ccnc(CNCCSC2(c3ccccc3)c3ccccc3C=Cc3ccccc32)c1` is -30.6% (active); for `CC1=C(C(=O)c2ccccc2)C(c2ccc(-n3cncn3)cc2)n2c(nc3ccccc32)N1` (stereo not drawn) it is 87.9%.

On to `Cc1cnc(C(=O)NNc2nc3cc(F)ccc3n3c(C(=O)N4CC5CC(C4)N5)ccc23)cn1`, for which the growth is 51.1%. The figure for `CN(C)CCCNC(=O)c1cc(NC(=O)c2cc(NC(=O)c3ccc(C#Cc4ccccc4)cc3)cn2C)cn1C` is -42.7% (active); for `N/C(=N\N=C\c1ccc([N+](=O)[O-])cc1)c1c(N)nc(=S)[nH]c1-c1ccc(Cl)cc1Cl` it is 90.2%. The figure for `C=C1CCC2C3(C)COC(c4cccc(F)c4)OC3CCC2(C)C1C/C=C1/C(=O)OCC1O` (stereo not drawn) is -37.6% (active).

The values above are taken from PubChem BioAssay (NCI).
